High-throughput results from PubChem BioAssay.
FECH inh = inhibitors of human ferrochelatase; P22830; purified FECH, Ni-mesoporphyrin absorbance 550 nm; calls only at 10 µM (by protocol); 20,000 tested, 3.3% active;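 active means enzyme reaction rate more than 3 SD below the solvent-only control wells on the same plate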;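 further: lower slope than DMSO wells means FECH inhibition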
Target sequence (P22830 whole entry, looked up): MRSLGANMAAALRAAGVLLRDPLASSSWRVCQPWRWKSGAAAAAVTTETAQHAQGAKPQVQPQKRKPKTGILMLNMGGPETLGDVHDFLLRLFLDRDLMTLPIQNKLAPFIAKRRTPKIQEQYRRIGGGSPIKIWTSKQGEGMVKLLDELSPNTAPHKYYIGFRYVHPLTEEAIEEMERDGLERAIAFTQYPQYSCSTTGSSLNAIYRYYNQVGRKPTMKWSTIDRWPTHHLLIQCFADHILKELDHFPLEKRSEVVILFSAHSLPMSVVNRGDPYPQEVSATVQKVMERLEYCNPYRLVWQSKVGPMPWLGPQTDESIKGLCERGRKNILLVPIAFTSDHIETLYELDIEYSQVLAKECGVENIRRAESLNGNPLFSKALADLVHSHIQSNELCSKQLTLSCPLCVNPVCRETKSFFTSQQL
Starred values were filed as active, the others as inactive; i = inactive; + = active, no number. Many of the other results were omitted from the sample, so hits are more common in it than they were.

SMILES | FECH inh
CC(C)CNC(=O)c1nc[nH]c1C(=O)NCC(C)(C)C | i
NS(=O)(=O)c1ccc(CCNCCC(=O)N2CCc3ccccc3C2)cc1 | i
Cc1nc2nc[nH]n2c(=O)c1NC(=O)Nc1cccc(C(F)(F)F)c1 | i
CCCc1c(C)nc2ncnn2c1Sc1ccc(NC(=O)c2c(OC)cccc2OC)cc1 | i
Cc1cccc(OCCN2CCCN(C(=O)c3ccco3)CC2)c1C | i
COc1ccc(S(=O)(=O)N2CCC(n3c(C(F)(F)F)nc4cccnc43)CC2)cc1 | i
Cc1ccc(-n2ncc3c(-n4nc(C)cc4NC(=O)Cc4ccc(Cl)cc4)ncnc32)c(C)c1 | i
CCc1c(C)nc2ncnn2c1Sc1ccc(NC(=O)Nc2ccccc2)cc1 | i
COc1nc(OC)nc(-c2ccc(F)c(CO)c2)n1 | i
CCc1ccccc1-c1c(-c2ccccc2)ncn1CCC(=O)OC | i
CN(Cc1cn[nH]c1C(=O)O)CC1COc2ccccc2O1 (centres undefined) | i
Cc1cc(C)n2nc(CN(C(=O)c3ccccc3C)c3cccc(Cl)c3)nc2n1 | i
C=CCC1(OC)CCN(C(=O)c2cc(CN3CCC(O)CC3)on2)CC1 | i
COc1ccc(Oc2ccc(C(=O)NCCc3cnc[nH]3)cc2)cc1 | +
Cc1ccc(CN2CCCN(CC(=O)Nc3ccc(C)c(F)c3)S2(=O)=O)cc1 | i
CCC(=O)Nc1nc2n(n1)C(c1ccc(Cl)cc1)C=C(c1ccc(Cl)cc1)N2 (centres undefined) | i
CC(=O)CN(c1nc2nc(C)cc(C)n2n1)S(=O)(=O)c1ccc(C)cc1 | i
Cc1ccc(NC(=O)CN2CCN(Cc3ccc(F)cc3)S2(=O)=O)cc1C | i
O=C(C1CCS(=O)(=O)CC1)N1CC(c2ccncc2)C1 | i
COc1ccc(NCc2nc3nc4c(c(=O)n3[nH]2)CCC4)c(OC)c1 | i
Cc1ccc(NCc2cc(=O)n3[nH]c(NCc4ccc(F)cc4)nc3n2)cc1 | i
Cc1cc(C)c(CN2CCC3(CCNC(=O)CC3)CC2)c(C)c1 | +
O=C(Nc1ccccc1CCc1nc2ccccc2[nH]1)C1CCCN(S(=O)(=O)N2CCCC2)C1 (centres undefined) | i
Cc1cc(C)n2nc(CN(C(=O)c3ccccc3C)c3ccccc3)nc2n1 | i
O=c1cc(CNc2cccc(C(F)(F)F)c2)nc2nc(NCc3ccccc3)[nH]n12 | i
SMILES | FECH inh
O=c1c2c(nc3nc(CNc4ccccc4)[nH]n13)CCC2 | +
CCc1c(C)nc2ncnn2c1Sc1ccc(NC(=O)Nc2ccc(F)cc2)cc1 | i
Cc1cccc(N(Cc2nc3nc(C)cc(C)n3n2)C(=O)COc2ccccc2)c1 | +
CCOC(=O)Cn1c(=O)n(-c2ccc(F)cc2)c2nc(-c3ccccc3OCC)nc(C(N)=O)c21 | i
O=C(c1ccccc1-n1cncn1)N1CCCC(Cn2ccnc2)C1 (centres undefined) | i
COc1ccc(S(=O)(=O)NCc2nc3cccnc3n2Cc2ccccc2)cc1 | i
COC(=O)c1c(NC(=O)c2sc3ccccc3c2Cl)sc2c1CCN(C)C2 | i
Cn1ccnc1SCCNS(=O)(=O)NCc1ccccc1 | i
Cc1cccc(CN2CCCN(CC(=O)Nc3ccccc3F)S2(=O)=O)c1 | +
COCCNc1nc(Nc2ccc(OC)cc2)c2cnn(-c3ccccc3)c2n1 | i
Cc1cccc(C(=O)N(Cc2nc3nc(C)cc(C)n3n2)c2ccccc2)c1 | +
O=C(CNCC(c1ccccn1)N1CCOCC1)Nc1cnccn1 (centres undefined) | i
CCC(C)NC(=O)c1ccc(Cn2c(=O)c3cc(OC)c(OC)cc3n(CC(N)=O)c2=O)cc1 (centres undefined) | i
CCC(=O)Nc1ccccc1-c1nnc(SCC(=O)Nc2cccc(Cl)c2Cl)[nH]c1=O | i
COc1ccc(Nc2cc(C)nc(N3CCN(S(=O)(=O)c4ccc(Oc5ccccc5)cc4)CC3)n2)cc1 | i
CCC(C)N(Cc1ccccc1F)C(=O)c1cn(C)c2ccccc2c1=O (centres undefined) | i
O=C(CN1CCN(Cc2ccc(F)cc2Cl)S1(=O)=O)Nc1ccc(Br)cc1 | i
CC(=O)N1c2ccc(S(=O)(=O)N3CCOCC3)cc2CC1C(=O)NCCN1CCCC1 (centres undefined) | +
CCN(CC)S(=O)(=O)N1CCC(C(=O)Nc2ccc3nc(CCc4ccccc4)[nH]c3c2)CC1 | +
CCOCCCNC(=O)C1CCN(c2ccc(-c3cccs3)nn2)CC1 | i
CCn1cncc1CNC(=O)c1cc2n(n1)CCCN(C)C2 | i
CCN(CC)c1nc(Nc2cc(OC)ccc2OC)c2cnn(-c3ccccc3)c2n1 | i
O=C(NCCn1c(C(F)(F)F)nc2cccnc21)C1CCCC1 | i
COc1cccc(Nc2nc(NCCN3CCOCC3)nc3c2cnn3-c2ccccc2)c1 | i
CCCC1COCCN1C(=O)c1cnn2ccn(C)c12 (centres undefined) | i
SMILES | FECH inh
COc1ccc(C(=O)N2CCc3c(c(C(=O)NCc4ccccc4)nn3C)C2)cc1 | i
CN(Cc1cccs1)C(=O)c1cc(CN2CCC(O)CC2)on1 | i
COc1cccc(-c2cc(N3CCN(S(=O)(=O)c4cc(OC)ccc4OC)CC3)ncn2)c1 | +
COc1ccc(-c2cc(C(=O)NCc3ccc(F)cc3)[nH]n2)cc1S(N)(=O)=O | i
Cc1ccc(Nc2nc(NCCN3CCOCC3)nc3c2cnn3-c2ccccc2)cc1C | i
COc1cccc(CC2CN(c3cc(C(N)=O)ccn3)CCO2)c1 (centres undefined) | i
Cc1ccc(Nc2c(-c3ccc4c(c3)CCCC4)c(=O)c2=O)c(Cl)c1 | i
CCOc1ccc(C(=O)NCc2nc3cccnc3n2CCOC)cc1 | i
CN1Cc2ccccc2CC1C(=O)NCCc1csc(-c2cccnc2)n1 (centres undefined) | i
C[C@@]1(O)CCN(C(=O)Cc2ccc(O)cc2)C[C@@H]1Cc1ccccc1 | i
Cc1c(-c2nccn2Cc2cccnc2)oc2ccccc12 | +
Cc1cc(N2CCN(c3ccc(F)cc3)CC2)n2nc(-c3cccnc3)nc2n1 | i
CCCNC(=O)c1[nH]cnc1C(=O)NCCC(C)C | i
Cc1ccccc1NCc1nc2nc3c(c(=O)n2[nH]1)CCC3 | +
Cn1nc(C(=O)NCc2ccccc2)c2c1CCN(C(=O)C1CCC1)C2 | +
O=C(O)c1cccnc1CN1CCC[C@H]1CN1CCCC1 | i
Cc1cc(C(=O)NCCSc2nnnn2C)c2ccc(F)cc2n1 | i
COc1ccc(Cc2nc(CCc3ccccc3)n[nH]2)cc1C | i
Cc1ccccc1CN1CCN(Cc2ccccc2C)S1(=O)=O | +
c1ccc(-c2nc[nH]c2-c2ccc(C3CCCCO3)o2)cc1 (centres undefined) | i
CN1CC(=O)N(CC(=O)Nc2ccc(F)c(F)c2)c2ccccc2C1=O | i
CCCNC(=O)c1[nH]cnc1C(=O)NC1CCCCC1 | i
CN(CCNC(=O)C1CCCN1c1nnc(N2CCCC2=O)s1)C1CCCCC1 (centres undefined) | i
CNC(=O)c1ccc(Cn2c(=O)c3cc(OC)c(OC)cc3n(CC(=O)N3CCC(C)CC3)c2=O)cc1 | +
O=C(NCCc1ccccc1)c1cccn1-c1nnc(N2CCCCC2)s1 | +
Cc1nc(CN(C)Cc2cccn2-c2nccs2)no1 | i
OCCOc1cccc(CN2C[C@H]3C[C@H](O)[C@@H](O)C[C@H]3C2)c1 | i
CCc1cnc(C)nc1N(C)Cc1cc(-c2ccccn2)no1 | i
O=C(Nc1nc2n(n1)C(c1ccccc1)C=C(c1ccc(Cl)cc1)N2)c1ccccc1 (centres undefined) | i
